Where “and” joins values, the source holds several entries; their conditions need not be identical. Equal values may be shown once. Records with an inconclusive call do not appear. The source holds several records for some structures; these can differ, active in one and inactive in another. Calls of active or inactive are those of the source. How the source made its calls, unless noted: active means hit-call score of the fitted dose curve at least 0.9, where 1 is the maximum; inactive means score below 0.9.

Read-out in test [1]: Monokine induced gamma interferon (MIG), CXCL9 (gene 4283)
In words: BSK_3C_MIG: BioMAP Diversity Plus: 3C Assay for Monokine induced gamma interferon (MIG) Biomarker Activity (AID 2283021).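 On AC50: MIG protein level measured by immunoassay in the treated endothelial cultures.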 The following applies: primary human endothelial cells (HUVEC); actives raise or lower the signal. An outline of the steps:
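Primary human umbilical vein endothelial cells in the 3C system were exposed to chemical for 24 h, after which MIG was quantified by ELISA. Activity was fitted bidirectionally against DMSO as negative control and baseline.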

Test [2] concerns the target human Vitamin D Receptor (VDR), VDR (gene 7421) (UniProt P11473). In words: ATG_VDR_TRANS: Attagene TRANS-FACTORIAL HepG2 Assay for human Vitamin D Receptor (VDR) (AID 2283022; active means hit-call score of the fitted dose curve at least 0.9, where 1 is the maximum). In a few lines:
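HepG2 cells were transiently transfected with GAL4-UAS reporter units and a chimeric VDR-Gal4 construct, then dosed for 24 hours. Reporter mRNA was quantified by RT-PCR, fluorescent labeling, HpaI digestion and capillary electrophoresis; gain of signal analysed vs DMSO.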

Test [3] in a line: BSK_3C_SRB: Viability Assessment in the BioMAP Diversity Plus: 3C Assay (AID 2283023).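 Further: fitted both ways against DMSO so a hit may be signal rise or drop.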 The following applies: primary human endothelial cells (HUVEC). An outline of the steps:
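Human umbilical vein endothelial cells in the 3C system, treated 24 h. Total protein measured by 0.1% sulforhodamine B staining after 10% TCA fixation, read at 560 nm; bidirectional fit versus DMSO.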

Read-out in test [4]: Matrix Metallopeptidase 1 (MMP1), MMP1 (gene 4312)
In words: BSK_BE3C_MMP1: BioMAP Diversity Plus: BE3C Assay for Matrix Metallopeptidase 1 (MMP1) Biomarker Activity (AID 2283024). The following applies: primary human bronchial epithelial cells; actives raise or lower the signal. An outline of the steps:
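Primary human bronchial epithelial cells were dosed with test chemicals, and MMP1 levels were measured by ELISA 24 h later. Data were fitted bidirectionally against DMSO as the negative control and activity baseline.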

A short description of test [5]: BSK_3C_Vis: BioMAP Diversity Plus: 3C Assay for Morphology Visualization (AID 2283025).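 Further: fitted both ways so gain or loss versus DMSO counts.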 The following applies: primary human endothelial cells (HUVEC). An outline of the steps: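 Human umbilical vein endothelial cells in the 3C system were imaged by light microscopy 24 h after chemical dosing to record cell morphology. Activity was fitted bidirectionally against DMSO as negative control and baseline; the endpoint serves as a background control.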

Read-out in test [6]: Pselectin, SELP (gene 6403)
In words: BSK_4H_Pselectin: BioMAP Diversity Plus: 4H Assay for Pselectin Biomarker Activity (AID 2283026). The settings on record: primary human endothelial cells (HUVEC); actives raise or lower the signal. In a few lines: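 Primary human umbilical vein endothelial cells were exposed to test chemical for 24 h, then cell-surface P-selectin was quantified by ELISA. Activity was fitted bidirectionally against DMSO as negative control and baseline.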

The nature of test [7]: BSK_4H_SRB: Viability Assessment in the BioMAP Diversity Plus: 4H Assay (AID 2283027).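 Further: cells exposed to compound for 24 h before staining.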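 On AC50: curves fitted both ways versus DMSO so AC50 may be loss or gain.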 The following applies: primary human endothelial cells (HUVEC). In a few lines: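 Human umbilical vein endothelial cells, 24 h after chemical dosing; total protein measured by 0.1% sulforhodamine B staining after 10% TCA fixation, read at 560 nm. Bidirectional fitting against DMSO.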
A short description of test [8]: BSK_BE3C_SRB: Viability Assessment in the BioMAP Diversity Plus: BE3C Assay (AID 2283028).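 On AC50: fitted both ways so AC50 may mark signal gain or loss versus DMSO.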 The settings on record: primary human bronchial epithelial cells. In a few lines:
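Human bronchial epithelial primary cells in confluent culture, 24 h after chemical dosing; total protein by 0.1% SRB staining after 10% TCA fixation, read at 560 nm. Bidirectional fitting versus DMSO baseline.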

Read-out in test [9]: Thrombomodulin, THBD (gene 7056)
In words: BSK_3C_Thrombomodulin: BioMAP Diversity Plus: 3C Assay for Thrombomodulin Biomarker Activity (AID 2283029). The following applies: primary human endothelial cells (HUVEC); actives raise or lower the signal. An outline of the steps:
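Primary human umbilical vein endothelial cells (3C system) were exposed to chemical for 24 h, then thrombomodulin levels were measured by ELISA. Activity was fitted bidirectionally against the DMSO negative control as baseline.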

Read-out in test [10]: Urokinase-type plasminogen activator receptor (uPAR), PLAUR (gene 5329)
In words: BSK_4H_uPAR: BioMAP Diversity Plus: 4H Assay for Urokinase-type plasminogen activator receptor (uPAR) Biomarker Activity (AID 2283030). The following applies: primary human endothelial cells (HUVEC); actives raise or lower the signal. An outline of the steps: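 Human umbilical vein endothelial cells in the 4H system, 24 h after chemical dosing. Cell-surface uPAR measured by ELISA, fitted in both directions versus DMSO; cytotoxicity checked by SRB total protein in parallel cultures.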

Sequence of human Vitamin D Receptor (VDR), VDR (gene 7421) (P11473 whole entry, looked up, the tested form may be a part): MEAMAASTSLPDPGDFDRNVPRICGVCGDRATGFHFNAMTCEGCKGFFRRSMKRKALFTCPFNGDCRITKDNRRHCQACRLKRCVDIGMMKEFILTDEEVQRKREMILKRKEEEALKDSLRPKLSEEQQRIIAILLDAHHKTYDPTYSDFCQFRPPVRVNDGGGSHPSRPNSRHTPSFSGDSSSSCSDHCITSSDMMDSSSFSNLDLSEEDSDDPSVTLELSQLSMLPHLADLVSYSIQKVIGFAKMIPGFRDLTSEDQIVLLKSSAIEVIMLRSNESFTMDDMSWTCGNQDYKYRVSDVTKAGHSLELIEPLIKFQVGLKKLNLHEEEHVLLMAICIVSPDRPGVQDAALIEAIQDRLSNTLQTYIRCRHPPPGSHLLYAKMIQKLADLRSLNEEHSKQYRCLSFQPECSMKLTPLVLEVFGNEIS

`COS(=O)(=O)OC`: the outcome in [1], in test [2], in test [3], in test [4], in test [5] and in test [6] was inactive. Further, the outcome in [7], in [8], in [9] and in test [10] was inactive.
For the molecule `CC1=C2C[C@H]3[C@@H](CC=C4C[C@@H](O)CC[C@@]43C)[C@@H]2CC[C@]12O[C@@H]1C[C@H](C)CN[C@H]1[C@H]2C`, the outcome in [1], in [3], in test [4], in test [6], in test [7] and in test [8] was inactive. The result in [9] and in [10] was inactive. In test [5], the AC50 is 4.9 µM (active).
On to `CCOCCOC(C)=O`, for which the result in test [1], in test [3], in [4], in test [5], in test [6] and in test [7] was inactive. In addition, the result in test [8], in test [9] and in [10] was inactive.
Regarding `ClC1=C(Cl)[C@]2(Cl)[C@@H]3[C@@H](Cl)[C@H]4O[C@H]4[C@@H]3C1(Cl)C2(Cl)Cl`, the outcome in test [1], in test [2], in test [4], in [5], in [6] and in test [7] was inactive. The result in test [8], in test [9] and in [10] was inactive. For the same molecule, the AC50 in [3] was 11.9 µM (active).
With `Oc1ccc(Cl)cc1Cl`, the result in [1], in [3], in [4], in test [5], in test [6] and in test [7] was inactive. Besides, the result in test [8], in test [9] and in [10] was inactive.
Consider `O=C(NC(=O)c1cc(F)c(F)cc1Cl)Nc1cc(F)ccc1N1CCC(C(=O)O)CC1`, for which the outcome in test [1], in test [3], in test [4], in test [5], in [6] and in test [7] was inactive. Besides, the result in test [8], in test [9] and in [10] was inactive.
Consider `C=CC(N)=O`, for which the result in test [1], in [2], in test [3], in test [4], in test [5] and in test [6] was inactive. Also, the result in test [7], in [8], in test [9] and in test [10] was inactive.
As for `CCC(C)(c1ccc(O)cc1)c1ccc(O)cc1`, the result in [1], in test [8] and in test [9] was inactive. In addition, the AC50 is 30 µM (active) in [3]; 20 µM (active) in [4]; 39 µM (active) in test [5]; 32.1 µM (active) in test [6]; 24.3 µM (active) in test [7]; 34.8 µM (active) in test [10].
`Cc1cccc([N+](=O)[O-])c1`: the result in test [1], in test [2], in test [3], in test [4], in [5] and in test [6] was inactive. Also, the result in test [7], in [8], in test [9] and in test [10] was inactive.
As for `NS(=O)(=O)C(F)(F)C(F)(F)C(F)(F)C(F)(F)C(F)(F)C(F)(F)C(F)(F)C(F)(F)F`, the AC50 is 33.3 µM (active) and 51.2 µM (active) and 47.8 µM (active) in test [1]; 30.8 µM (active) and 44.1 µM (active) and 43.6 µM (active) in [3]; 13.4 µM (active) and 7.12 µM (active) and 7.29 µM (active) in test [4]; 37.5 µM (active) in test [5]; 27.6 µM (active) and 43.9 µM (active) and 45.9 µM (active) in test [6]; 26.8 µM (active) and 44.2 µM (active) and 47.6 µM (active) in test [7]. The AC50 in test [8] was 25.8 µM (active) and 51.3 µM (active); in test [9] it was 10.9 µM (active) and 16.4 µM (active); in test [10], 29.3 µM (active) and 43.7 µM (active) and 45.6 µM (active). For the same molecule, the result in test [9] was inactive.
Turning to `Oc1ccc(C(c2ccc(O)cc2)(C(F)(F)F)C(F)(F)F)cc1`, the AC50 was 34.9 µM (active) in test [1]; 16.2 µM (active) in test [3]; 34 µM (active) in test [4]; 18.7 µM (active) in test [5]; 15.7 µM (active) in [6]; 28 µM (active) in [7]. Further, the concentration at half-maximal activity (AC50) in test [8] is 37.2 µM (active); in test [9], 21.3 µM (active); in [10] it was 32.5 µM (active). Moreover, the molecule was called inactive in test [2].
Regarding `Clc1ccc(C(Cl)(Cl)Cl)cc1`, the outcome in test [1], in [3], in test [4], in test [5], in test [6] and in [7] was inactive. Further, the result in test [8], in test [9] and in test [10] was inactive.
Take `CC(c1ccc(O)cc1)(c1ccc(O)cc1)c1ccc(O)cc1`: the result in test [1], in [4], in [8] and in [9] was inactive. Moreover, the concentration at half-maximal activity (AC50) in [2] was 17.7 µM (active); in test [3], 28 µM (active); in [5] it was 39 µM (active); in test [6], 31.9 µM (active); in test [7] it was 20 µM (active); in test [10], 30.8 µM (active).
With `CCCCCCCCCC[N+](C)(C)CCCCCCCCCC`, the AC50 in test [1] is 5.66 µM (active); in test [3], 2 µM (active); in test [4] it was 4.95 µM (active); in [5] it was 4.15 µM (active); in test [6], 1.99 µM (active); in test [7], 2.01 µM (active). Besides, the results for the half-maximal activity concentration (AC50) in test [8] and in [10] were 5.15 µM (active) and 6.83 µM (active), respectively. The outcome in test [9] was inactive.
Take `CC(C)C(=O)OCC(C)(C)C(OC(=O)C(C)C)C(C)C` (stereo unspecified): the outcome in [1], in test [3], in [4], in test [5], in test [6] and in test [7] was inactive. Moreover, the outcome in [8], in [9] and in [10] was inactive.
`CCNc1nc(NC(C)C)nc(SC)n1`: the outcome in test [1], in test [2], in [3], in test [4], in test [5] and in [6] was inactive. The result in test [7], in [8], in test [9] and in [10] was inactive.
As to `CCOC(=O)C(O)(c1ccc(Cl)cc1)c1ccc(Cl)cc1`, the AC50 was 39.4 µM (active) in [1]; 34.5 µM (active) in test [3]; 8.5 µM (active) in [4]; 37.3 µM (active) in test [5]; 32.2 µM (active) in test [6]; 32.2 µM (active) in test [7]. Besides, in [10], the concentration at half-maximal activity (AC50) is 31.3 µM (active). The outcome in test [8] and in test [9] was inactive.

For the origin of these results see PubChem BioAssay (EPA / NIEHS).
